# Measured values from PubChem BioAssay AID651947 (Broad Institute, 2012).
# Potency and affinity values are given separately. Inconclusive results are not listed. A number with no mark means an inactive call.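 The calls were made as follows: active = luminescence drop in HepG2 cells whose fitted half-effect dose is at most twice the top valid dose; inconclusive = flat curve with 30 to 70% signal loss, or unreliable fit; inactive = the rest.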
# Assay: cytotoxicity in HepG2 cells, dose response, cytotoxicity control, cell-based, plate reader, dry powder (AID 651947)
# Settings: HepG2 viability, ATP luminescence (CellTiter-Glo), 48 h, hits give low values; at 26 µM unless noted
row,SMILES,max activity
1,COc1ccc(CSc2nnc(-c3ccccc3)o2)cc1,-24.9% [at 0.195 µM]
2,Clc1ccc(-c2nnc(SCc3ccccc3)o2)cc1,-50.8%
3,c1ccc(CSc2nnc(-c3ccccc3)o2)cc1,-12.1% [at 1.6 µM]
